CD11b adhes inh = inhibitors of CD11b/CD18 adhesion to fibrinogen, primary screen, K562 cells, luminescence; ATPlite luminescence; Mn2+ added to activate the integrin; inhibition, % at 10 µM; Integrin beta-2 (Homo sapiens) + Integrin alpha-M (Homo sapiens), P05107+P11215; hit rate 0.54% among 93,000; AID 1497, 2009;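 active = primary inhibition of 50% or more at 10 µM, then 40% or more on retest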
ERa SRC1 inh = ERα–SRC-1 coactivator interaction inhibitors, primary screen, biochemical, TR-FRET, ERα LBD, estradiol-bound; inhibition, % at 25.6 µM; TR-FRET ER-alpha LBD / SRC-1 peptide; hit rate 1.7% among 86,000; Estrogen receptor (Homo sapiens), P03372; AID 629, 2007; in the data active = inhibition above about 50%;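 note: 0% = receptor plus peptide control and 100% = peptide only without receptor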
ERa SRC1 pot = enhancers of ERα–SRC-1 coactivator binding, primary screen, biochemical, TR-FRET, ERα LBD, low estradiol. Estrogen receptor (Homo sapiens), P03372. hit rate 1.3% among 86,000. TR-FRET ERalpha-LBD/SRC-Cy5 coactivator binding, 2 h; 100 = basal binding, no effect. coactivator binding (% of control), % at 25.6 µM; in the data active = activity above about 200%;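 note: binding measured in presence of low estradiol as agonist stimulus; 0% = peptide alone without receptor and 100% = receptor with peptide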
ERb coact inh = inhibitors of ERβ-SRC1 coactivator interaction, primary screen, biochemical, TR-FRET, ERβ LBD, SRC-1 peptide; TR-FRET ER-beta LBD / SRC1-Cy5 peptide binding; receptor agonist-loaded with 1 µM estradiol; inhibition, % at 25.6 µM; hit rate 1.3% among 86,000; AID 633, 2007;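 active = compounds whose percent inhibition of the receptor-coactivator binding signal exceeds about 50% in the single-dose screen, limit read from the data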;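 note: 0% = receptor plus peptide wells without compound and 100% = peptide-only wells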
Target sequence (Q92731 whole entry, looked up, the tested form may be a part): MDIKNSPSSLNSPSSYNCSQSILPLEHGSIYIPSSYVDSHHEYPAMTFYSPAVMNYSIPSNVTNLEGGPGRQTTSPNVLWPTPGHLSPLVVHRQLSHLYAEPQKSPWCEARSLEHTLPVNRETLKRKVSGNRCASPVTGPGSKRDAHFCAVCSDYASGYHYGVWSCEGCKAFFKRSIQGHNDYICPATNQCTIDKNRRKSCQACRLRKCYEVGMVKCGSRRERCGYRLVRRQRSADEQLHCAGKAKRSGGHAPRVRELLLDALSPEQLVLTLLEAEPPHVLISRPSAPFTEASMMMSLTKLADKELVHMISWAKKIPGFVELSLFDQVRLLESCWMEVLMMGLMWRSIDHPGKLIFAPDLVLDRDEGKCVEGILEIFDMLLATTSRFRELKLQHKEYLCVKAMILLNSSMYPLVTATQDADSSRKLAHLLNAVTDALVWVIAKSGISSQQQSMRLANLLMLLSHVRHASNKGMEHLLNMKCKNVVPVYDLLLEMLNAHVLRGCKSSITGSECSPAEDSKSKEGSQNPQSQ
CD11b adhes enh = enhancers of CD11b/CD18 adhesion to fibrinogen, primary screen, K562 cells, luminescence; AID 1499, 2009; hit rate 0.07% among 93,000; ATPlite luminescence; Integrin beta-2 (Homo sapiens) + Integrin alpha-M (Homo sapiens), P05107+P11215; activation, % at 10 µM;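 active = 10 µM primary screen giving 50% or more activity, confirmed by 40% or more on retest at that dose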
An asterisk follows results filed as active; / = not tested or not shown; [ ] = another dose, or the depositor's remark. In the library only some 3.1% were active in any assay of this set; here they are far more common.

SMILES	CD11b adhes inh	ERa SRC1 inh	ERa SRC1 pot	ERb coact inh	CD11b adhes enh
O=c1oc(-c2ccccc2NS(=O)(=O)c2ccc3ccccc3c2)nc2ccccc12	84.7	/	/	/	4.4
C=C(C)c1ccc(C(C)(C)NC(=O)N2CCN(C)CC2)cc1	-4.4	-2.4	536.6*[fluorescence artefact?]	4.7	3.4
COc1ccc(/C=N/OCC(=O)NCc2cccs2)c(OC)c1	-11.1	/	/	/	-2.4
COC(=O)c1sc(NC(=O)c2cnccn2)c(C(=O)OC)c1C	/	52.5*	118.9	-1.9	/
Cc1cc(OCC(=O)Nc2ccncc2)c(C)cc1Br	98.0*	-12.3	98.9	-6.7	-10.5
CC1(C)C(=O)Nc2ccccc2N1C(=O)COc1ccc(S(=O)(=O)N2CCOCC2)cc1Cl	-9.3	85.1*[fluorescence artefact?]	23.2	87.9*[fluorescence artefact?]	14.1
O=C(NCc1ccc2c(c1)OCO2)c1cc2ncc(Br)cn2n1	-5.2	79.7*[fluorescence artefact?]	23.8	77.9*[fluorescence artefact?]	1.4
Cc1cc(C)c2cc(C#N)c(N3CCCN(S(=O)(=O)c4ccccc4)CC3)nc2c1	/	23.8	261.6*[fluorescence artefact?]	27.1	/
Cc1c(C(=O)NC2CCCc3ccccc32)oc2ccc(S(=O)(=O)N3CCCC3)cc12 (centres undefined)	-5.3	3.5	111.2	-15.3	-2.2
COc1ccc(-n2nnnc2SCC(=O)c2cccc(OC)c2)cc1	-6.9	0.7	130.5	2.1	0.8
CCOC(=O)/C=C1\Nc2ccccc2OC1=O	3.6	/	/	/	-5.4
COC(=O)c1sc(NC(C)=O)c(C(=O)OC)c1C	-20.9	0.5	121.3	4.8	-0.7
COC(=O)C(NC(=O)CCc1c(C)nc2ncnn2c1C)C(C)C (centres undefined)	1.9	-7.9	84.8	66.3*[fluorescence artefact?]	-2.2
O=C(Cn1c(=O)oc2cc(S(=O)(=O)N3CCCCCC3)ccc21)NC1CCCCCCC1	-1.4	36.0	201.7*	24.5	6.1
CCOC(=O)c1cnc(-n2cc(C)cn2)nc1NCc1ccc2c(c1)OCO2	/	65.4*[fluorescence artefact?]	99.6	32.0	/
O=C(Cn1c(=O)oc2cc(S(=O)(=O)N3CCCC3)ccc21)NC1CCCc2ccccc21 (centres undefined)	-15.9	88.8*[fluorescence artefact?]	36.1	66.6*[fluorescence artefact?]	67.4
Cc1ccc(-c2csc(NC(=O)c3ccc4c(=O)n5c(nc4c3)CCCCC5)n2)cc1	29.9	/	/	/	24.2
O=C(CCc1ccccc1)Nc1ccc(N2CCOCC2)cc1	-12.8	3.9	111.2	59.1*	4.9
Cc1ccc(CSc2nc3ncccc3[nH]2)cc1	/	11.0	104.8	-1.3	/
CCS(=O)(=O)Nc1ccc(C(=O)CC2(O)C(=O)Nc3ccccc32)cc1 (centres undefined)	-9.6	-2.8	218.7*[fluorescence artefact?]	-4.0	3.0
CCOc1ccc(NC(=O)CN2CCN(CC(=O)Nc3ccc(Cl)c(C(F)(F)F)c3)CC2)cc1	-7.2	0.7	89.4	-4.7	3.0
Cc1cc(Br)ccc1OCCCCNCCO	-9.4	/	/	/	-3.4
O=S(=O)(Nc1ccc(O)c(Sc2nc3ccccc3s2)c1)c1ccc(Cl)cc1	-2.7	/	/	/	-1.2
CC12CCC(=O)N1C(C(=O)Nc1cccc3ccccc13)CS2 (centres undefined)	-12.0	-4.5	123.4	2.4	-1.2
COc1cccc(C2=NOC(C(=O)NCc3ccc(F)cc3)C2)c1 (centres undefined)	25.6	-4.5	108.0	7.6	-3.3
SMILES	CD11b adhes inh	ERa SRC1 inh	ERa SRC1 pot	ERb coact inh	CD11b adhes enh
NC(=O)Cn1c(=O)n(Cc2ccco2)c(=O)c2c3c(sc21)CCCCC3	/	91.2*[fluorescence artefact?]	16.7	90.3*[fluorescence artefact?]	/
N#Cc1ccccc1NC(=O)CSc1nnc(-c2ccccc2)n1-c1ccccc1	-3.0	-7.2	98.2	-1.0	1.0
COC(=O)c1cnc(SC)nc1C	-54.9	/	/	/	1.4
Cc1ccc(NC(=O)CN2C(=O)S/C(=C\c3cccn3-c3cccc(C(=O)O)c3)C2=O)c(C)c1	-17.4	/	/	/	87.0*
O=C(CSc1nnnn1-c1ccc2c(c1)OCCO2)c1cccc2c1OCCO2	38.1	-15.9	375.4*[fluorescence artefact?]	-26.9	2.0
N=c1c(C(=O)NCc2ccc3c(c2)OCO3)cc2c(=O)n3ccccc3nc2n1Cc1cccnc1	-11.3	91.6*[fluorescence artefact?]	4.5	57.2*	72.1
COc1cc(C(=O)Nc2cc(-c3nc4cc(C)ccc4o3)ccc2C)cc(OC)c1OC	20.6	74.2*[fluorescence artefact?]	59.2	59.6*[fluorescence artefact?]	-5.4
CN(C)CCC(=O)NCC1OCCc2ccccc21 (centres undefined)	-25.3	-3.1	95.1	-1.6	-3.1
Cc1ccc(S(=O)(=O)c2nc(S(C)(=O)=O)sc2NCC2CCCO2)cc1 (centres undefined)	-11.6	-24.3	610.5*	6.6	-2.2
O=C1C=C(NCc2ccc(Cl)cc2)CCC1	1.9	/	/	/	5.8
O=C(Nc1ccccc1[N+](=O)[O-])C1=C(O)CCn2c1nc1ccccc12	4.6	63.0*	146.7	48.7	-0.8
CCOC(=O)c1c(NC(=S)NC(=O)c2ccc(Cn3cc(Cl)cn3)o2)sc2c1CCCCC2	3.6	/	/	/	69.0*
N#Cc1cnn(-c2ncnc3sc4c(c23)CCCC4)c1N	46.2	/	/	/	3.1
O=C(Nc1cc(Cl)cc(Cl)c1)c1cccc(OC(F)F)c1	96.5	/	/	/	-5.9
C1=C(c2ccc(-c3ccccc3)cc2)Nc2ncnn2C1c1ccco1 (centres undefined)	-6.6	68.6*[fluorescence artefact?]	110.4	32.4	39.3
CC(=O)C1=C(C)NC(SCC(N)=O)=C(C#N)C1C (centres undefined)	3.8	4.5	101.2	-9.2	-4.8
Nc1ccc2oc(-c3ccc4nc[nH]c4c3)nc2c1	/	77.0*[fluorescence artefact?]	32.8	29.9	/
CN(C)c1ccc(NC(=O)c2cc3c(=O)n4ccccc4nc3n2C)cc1	/	100.2*[fluorescence artefact?]	22.6	93.1*[fluorescence artefact?]	/
COc1ccc(OC)c(NC(=O)C2CCN(c3cc(-c4ccccc4)nc4ncnn34)CC2)c1	-1.2	30.8	127.0	55.7*[fluorescence artefact?]	7.7
COc1ccc(CN(C)CC(=O)Nc2cc(OC)c([N+](=O)[O-])cc2C)c(OC)c1	18.2	/	/	/	3.6
COc1ccc(Cl)cc1NC(=O)C(C)Sc1n[nH]c(N)n1 (centres undefined)	-9.6	-3.8	108.0	0.2	-2.5
Cc1sc(-c2ccncc2)nc1OC(=O)c1cc(Cl)cc(Cl)c1	7.1	-6.3	224.1*	-3.7	-1.5
COc1ccc(-c2c[n+]3c(n2-c2ccccc2)CCCCC3)cc1	22.6	/	/	/	0.8
CCN(CC)C(=O)C1CCCN(C(=O)Nc2ccc(NC(=O)N3CCCC(C(=O)N(CC)CC)C3)cc2)C1 (centres undefined)	-6.7	-4.4	90.2	-10.5	-0.6
CCOC(=O)c1c(CC(C)C)csc1NC(=O)COC(=O)c1cc(OC)c(OC)cc1[N+](=O)[O-]	3.0	/	/	/	3.3
Cc1ccc(-n2[nH]c(C)c(C=Nc3ccc(S(=O)(=O)N4CCOCC4)cc3)c2=O)c(C)c1	-17.7	/	/	/	0.1

Source: PubChem
